This is a sample that favours compounds with a hit; in the whole collection about 4% have one here.
RAD52 inh – blocks human RAD52 DNA annealing; inhibition, % at 18.7 µM; P43351; recombinant RAD52 DNA annealing, FRET fluorescence; 0.46% of 360,000 active;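 active means every replicate showing at least 50% inhibition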
MLL AF4-AF9 inh – blocks AF4 peptide binding to human AF9; P42568; AlphaScreen, biotin-AF4 peptide binding to FLAG-AF9; inhibition, % at 10 µM; 0.47% of 350,000 active;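 active means every replicate reaching a set inhibition limit, whatever the replicate mean, cut at about 25% in these data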
DENV2 CPE – protects cells from dengue virus 2 cytopathic effect; DENV2-infected cells, cytopathic effect rescue, plate reader; CPE inhibition, % at 9.99 µM; 1.7% of 350,000 active; in the data active means CPE inhibition above about 20%, passing the limit was not always enough; tested in BHK-21 cells
ERAP1 HTS inh – inhibitors of human ERAP1 aminopeptidase; AID 652197; 0.15% of 340,000 active; inhibition, % at 10.7 µM; recombinant ERAP1, Leu-AMC fluorescence, 60 min; Q9NZ08;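 active means mean replicate inhibition of at least 30%, or all replicates individually reaching that 30% level; inactive means mean below 30% and not every replicate reaching it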
Target sequence (Q9NZ08 whole entry, looked up): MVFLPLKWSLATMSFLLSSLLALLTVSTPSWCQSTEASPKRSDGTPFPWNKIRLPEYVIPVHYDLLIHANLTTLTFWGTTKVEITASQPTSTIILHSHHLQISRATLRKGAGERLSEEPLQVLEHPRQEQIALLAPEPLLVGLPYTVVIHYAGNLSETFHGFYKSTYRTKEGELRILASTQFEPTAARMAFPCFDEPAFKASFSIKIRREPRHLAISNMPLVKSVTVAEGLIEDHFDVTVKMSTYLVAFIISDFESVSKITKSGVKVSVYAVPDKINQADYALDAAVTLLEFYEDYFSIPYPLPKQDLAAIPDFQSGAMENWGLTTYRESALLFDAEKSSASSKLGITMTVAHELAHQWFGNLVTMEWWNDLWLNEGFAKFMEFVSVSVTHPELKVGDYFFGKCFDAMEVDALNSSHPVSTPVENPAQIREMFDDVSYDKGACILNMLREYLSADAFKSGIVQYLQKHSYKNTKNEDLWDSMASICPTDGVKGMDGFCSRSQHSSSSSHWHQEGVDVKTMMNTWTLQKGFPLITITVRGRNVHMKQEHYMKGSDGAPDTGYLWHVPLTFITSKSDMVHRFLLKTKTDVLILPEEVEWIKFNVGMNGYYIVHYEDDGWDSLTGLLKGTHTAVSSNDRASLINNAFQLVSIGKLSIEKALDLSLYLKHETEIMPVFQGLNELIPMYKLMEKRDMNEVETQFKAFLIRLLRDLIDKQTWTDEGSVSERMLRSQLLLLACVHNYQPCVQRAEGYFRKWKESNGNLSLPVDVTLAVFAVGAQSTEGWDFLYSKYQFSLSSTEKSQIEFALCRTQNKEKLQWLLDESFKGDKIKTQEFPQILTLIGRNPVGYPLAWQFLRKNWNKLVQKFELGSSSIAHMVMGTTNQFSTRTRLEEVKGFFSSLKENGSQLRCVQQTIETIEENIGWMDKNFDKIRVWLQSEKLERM
FGF22 binding – FGF22 (human) thermal shift binding; Q9HCT0; activity (Tm shift, normalised), % at 9.99 µM; AID 651658; 1.5% of 340,000 active; recombinant FGF22 thermal shift, SYPRO orange fluorescence; percent of sucrose octasulfate shift, DMSO zero;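 active means mean Tm shift, scaled 0 neutral to 100 positive control, at about 1.3% or above, every replicate too, limit read from the data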
A number is an active result.

Screening CN1CCN(CCC=C2c3ccccc3Sc3ccc(S(=O)(=O)N(C)C)cc32)CC1 returned RAD52 inh inactive, MLL AF4-AF9 inh inactive, DENV2 CPE inactive, ERAP1 HTS inh inactive and FGF22 binding inactive.
Screening CCCOc1ccc(C(=O)Nc2ccc(S(=O)(=O)N3C[C@@H]4C[C@@H](C3)c3cccc(=O)n3C4)cc2)cc1 returned RAD52 inh inactive, DENV2 CPE 31.3, ERAP1 HTS inh inactive and FGF22 binding inactive.
`COCC(=O)Nc1ccc2c(c1)OC[C@@H](C)N(Cc1ccccc1F)C[C@H](C)[C@@H](OC)CN(C)C2=O` gave RAD52 inh inactive, MLL AF4-AF9 inh inactive, DENV2 CPE inactive, ERAP1 HTS inh inactive and FGF22 binding inactive.
For C[C@@H]1CN([C@@H](C)CO)C(=O)Cc2cc(NS(=O)(=O)c3ccc(F)cc3)ccc2O[C@H]1CN(C)C(=O)Nc1cccc2ccccc12 the results were RAD52 inh inactive, MLL AF4-AF9 inh inactive, DENV2 CPE inactive, ERAP1 HTS inh inactive and FGF22 binding inactive.
`Cc1nc(Nc2nc3ccccc3o2)nc(C)c1C` gave RAD52 inh inactive, MLL AF4-AF9 inh inactive, DENV2 CPE inactive, ERAP1 HTS inh inactive and FGF22 binding 44.
For COc1ccc(CN(C)C[C@@H]2Oc3ccc(NC(=O)CCC(F)(F)F)cc3CC(=O)N([C@H](C)CO)C[C@H]2C)cc1 the results were RAD52 inh inactive, MLL AF4-AF9 inh inactive, DENV2 CPE inactive, ERAP1 HTS inh inactive and FGF22 binding inactive.
For COc1ccc(NC(=O)N(C)C[C@H]2OCCCC[C@H](C)Oc3ccc(NC(=O)NC(C)C)cc3C(=O)N([C@@H](C)CO)C[C@@H]2C)cc1 the results were RAD52 inh inactive, MLL AF4-AF9 inh inactive, DENV2 CPE inactive, ERAP1 HTS inh inactive and FGF22 binding inactive.
Screening CCCN1[C@@H]2c3ccc(-c4ccc(F)cc4)c(=O)n3C[C@H]1[C@H](CO)[C@H]2C(=O)NCC1CC1 returned RAD52 inh inactive, MLL AF4-AF9 inh inactive, DENV2 CPE inactive, ERAP1 HTS inh inactive and FGF22 binding inactive.
Screening CCOc1cccc(-c2c(C(=O)N/N=C/c3ccc(Br)cc3)nnn2-c2nonc2N)c1 returned RAD52 inh inactive, MLL AF4-AF9 inh inactive, DENV2 CPE 47, ERAP1 HTS inh inactive and FGF22 binding inactive.
COc1ccc2c3c(n(C)c2c1)[C@H](CO)NCC31CN(Cc2ccc(-c3ccccn3)cc2)C1 was read as RAD52 inh 89.2, MLL AF4-AF9 inh 46.5 and DENV2 CPE inactive.
Screening O=S(=O)(NC(CO)Cc1ccccc1)c1ccc(Br)cc1F (stereo not given) returned RAD52 inh inactive, MLL AF4-AF9 inh inactive, DENV2 CPE inactive, ERAP1 HTS inh inactive and FGF22 binding 43.
Screening CC=Cc1ccc2n(c1=O)C[C@H]1[C@H](CO)[C@@H](C(=O)OC)N(C(C)=O)[C@@H]21 (mixture of isomers) returned RAD52 inh inactive, MLL AF4-AF9 inh inactive, DENV2 CPE inactive, ERAP1 HTS inh inactive and FGF22 binding inactive.
For O=C(Cc1cccc(NC(=O)C2CCCN(C(=O)C3CCC3)C2)c1)Nc1ccc(C(=O)N2CCOCC2)cc1 (stereo not given) the results were RAD52 inh inactive, MLL AF4-AF9 inh inactive, DENV2 CPE 31.6, ERAP1 HTS inh inactive and FGF22 binding inactive.
COc1ccccc1-c1ccccc1[C@@H]1[C@@H](C#N)N(C(=O)C2CC2)[C@H]1CO was read as RAD52 inh inactive, MLL AF4-AF9 inh inactive, DENV2 CPE inactive, ERAP1 HTS inh inactive and FGF22 binding inactive.
`O=C1NC(CCc2ccccc2)C(=O)N1CCOc1cccc(Br)c1` (stereo not given) gave RAD52 inh inactive, MLL AF4-AF9 inh inactive, DENV2 CPE inactive, ERAP1 HTS inh inactive and FGF22 binding 43.
Screening O=C(C[C@@H]1CC[C@H]2[C@@H](COC[C@@H](O)CN2C(=O)c2ccccc2)O1)Nc1ccc(-c2ccccc2)cc1 returned RAD52 inh inactive, MLL AF4-AF9 inh inactive, DENV2 CPE 48.3 and ERAP1 HTS inh inactive.
Cc1ccc(S(=O)(=O)N(C)C[C@@H]2Oc3ccc(NC(=O)C4CCCCC4)cc3CC(=O)N([C@@H](C)CO)C[C@@H]2C)cc1 was read as RAD52 inh inactive, MLL AF4-AF9 inh inactive, DENV2 CPE inactive, ERAP1 HTS inh inactive and FGF22 binding inactive.
`COc1ccc2c3c([nH]c2c1)[C@@H](CO)N(C(C)=O)CC31CCN(C(=O)Nc2c(C)noc2C)CC1` gave RAD52 inh inactive, MLL AF4-AF9 inh inactive, DENV2 CPE 20.8, ERAP1 HTS inh inactive and FGF22 binding inactive.
For C[C@H]1CN([C@@H](C)CO)C(=O)Cc2cc(NC(=O)Cc3cn(C)c4ccccc34)ccc2O[C@H]1CN(C)S(=O)(=O)c1ccc(F)cc1 the results were RAD52 inh inactive, MLL AF4-AF9 inh inactive, DENV2 CPE inactive, ERAP1 HTS inh inactive and FGF22 binding inactive.
`COc1ccc2c3c([nH]c2c1)[C@@H](CO)N(C(=O)Cc1ccccc1)CC31CN(C)C1` gave RAD52 inh inactive, MLL AF4-AF9 inh inactive, DENV2 CPE inactive and ERAP1 HTS inh inactive.
For CCC(=O)N1CC2(C1)CN(C(=O)CN1CCOCC1)[C@H](CO)c1c2c2ccc(OC)cc2n1C the results were RAD52 inh inactive, MLL AF4-AF9 inh inactive, DENV2 CPE inactive, ERAP1 HTS inh inactive and FGF22 binding inactive.
Screening C[C@@H]1CN([C@@H](C)CO)C(=O)c2cc(NC(=O)Cc3ccccc3)ccc2O[C@@H](C)CCCCO[C@H]1CN(C)CC1CCCCC1 returned RAD52 inh inactive, MLL AF4-AF9 inh inactive, DENV2 CPE inactive and ERAP1 HTS inh inactive.
For O=C(N[C@H]1CC[C@@H](CC(=O)N2CCOCC2)O[C@@H]1CO)c1ccccn1 the results were RAD52 inh inactive, MLL AF4-AF9 inh inactive, DENV2 CPE inactive, ERAP1 HTS inh inactive and FGF22 binding inactive.
`COc1ccc2c(c1O)-c1ccccc1CCN(C)C2` gave RAD52 inh inactive, MLL AF4-AF9 inh inactive, DENV2 CPE inactive, ERAP1 HTS inh inactive and FGF22 binding inactive.
Screening CC(C)(C)NC[C@@H](O)COc1cccc2c1CCCC2=O returned RAD52 inh inactive, MLL AF4-AF9 inh inactive, DENV2 CPE 31, ERAP1 HTS inh inactive and FGF22 binding inactive.
O=S(=O)(O)c1ccc(NN=Cc2ccccc2O)cc1 was read as RAD52 inh inactive, MLL AF4-AF9 inh inactive, DENV2 CPE inactive, ERAP1 HTS inh inactive and FGF22 binding 44.1.
CO[C@@H](CN(C)C(=O)c1cc(Cl)cc(Cl)c1)[C@H](C)CN(C(=O)Nc1ccc(F)cc1)[C@@H](C)CO was read as RAD52 inh inactive, MLL AF4-AF9 inh inactive, DENV2 CPE 92, ERAP1 HTS inh inactive and FGF22 binding inactive.
Screening CO[C@H]1CN(C)C(=O)c2cc(NC(=O)Nc3ccccc3Cl)ccc2OC[C@@H](C)NC[C@H]1C returned RAD52 inh inactive, MLL AF4-AF9 inh inactive, DENV2 CPE 20, ERAP1 HTS inh inactive and FGF22 binding inactive.
Screening C[C@@H]1CCCCO[C@H](CN(C)C(=O)NC2CCCCC2)[C@H](C)CN([C@H](C)CO)C(=O)c2cc(NC(=O)Nc3ccc(C(F)(F)F)cc3)ccc2O1 returned RAD52 inh inactive, MLL AF4-AF9 inh inactive, DENV2 CPE 31, ERAP1 HTS inh inactive and FGF22 binding inactive.

Screening results (PubChem)
